LmPK inhibitor = inhibitors of Leishmania mexicana pyruvate kinase | Potency, µM (highest dose often 57.5 µM), for inactives: at the highest dose activity change, negative = inhibition, actives largely listed as inhibitors | Q27686 | purified LmPK, Kinase-Glo ATP luminescence, 1 h | AID 1721 | actives 0.37% (n = 290,000); also: potency is read from the fitted curve at half-maximal effect; % is scaled to controls: 0 for no effect and ±100 for the full control effect
Target sequence (Q27686 whole entry, looked up): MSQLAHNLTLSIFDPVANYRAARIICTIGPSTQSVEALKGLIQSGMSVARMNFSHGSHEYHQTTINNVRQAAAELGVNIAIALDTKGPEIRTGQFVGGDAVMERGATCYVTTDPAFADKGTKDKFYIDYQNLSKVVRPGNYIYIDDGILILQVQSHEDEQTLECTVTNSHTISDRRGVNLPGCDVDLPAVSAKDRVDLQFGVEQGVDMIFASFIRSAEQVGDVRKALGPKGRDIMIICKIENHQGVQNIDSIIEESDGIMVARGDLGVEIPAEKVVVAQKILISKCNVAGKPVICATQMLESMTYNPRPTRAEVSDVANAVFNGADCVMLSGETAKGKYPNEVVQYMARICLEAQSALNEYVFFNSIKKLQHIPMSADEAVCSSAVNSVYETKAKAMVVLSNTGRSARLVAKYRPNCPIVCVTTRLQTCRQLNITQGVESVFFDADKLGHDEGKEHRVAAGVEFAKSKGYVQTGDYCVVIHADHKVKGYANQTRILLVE
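Pyruvate kinase activity monitored as ATP production (luciferase luminescence). Conditions: 0.1 nM enzyme, 0.5 mM PEP, 0.1 mM ADP, 1 h, RT; normalized against uninhibited and no-enzyme wells.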
CHX counter = counter-screen for Shiga toxin inhibitors: cycloheximide protein synthesis inhibition. cell reporter, cycloheximide protein synthesis inhibition counterscreen. max response, %. actives 12% (n = 300,000). AID 2314; in the data active = max response mostly above about 13%, no sharp cut-off; inactive = mostly below about 14%; also: read at 38.3 µM for the half of the compounds with a filed dose; 0% is about no effect
Giardia FBPA inh = inhibitors of Giardia lamblia fructose-1,6-bisphosphate aldolase; Potency, µM (series often up to 59.6 µM), for the others: top-dose activity, negative = inhibition, usual class: inhibitors; A8B2U2; purified Giardia FBPA; AID 2451; actives 0.71% (n = 290,000); also: potency is read from the fitted curve at half-maximal effect; % is scaled to controls: 0 for no effect and ±100 for the full control effect; nearly all actives have a fitted effect of over 55% in size
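40 nM FBPA preincubated 10 min at RT with compound (up to 57.5 uM final), then substrate plus GAPDH/TPI/NAD/arsenate coupling and diaphorase/resazurin added. Fluorescence read after 20 min at RT, 525/598 nm.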
RE007 growth inh = less growth of the S. pombe RE007 Vpr strain. S. pombe RE007 Vpr strain, BacTiter-Glo ATP luminescence, 24 h. Potency, µM (top dose mostly 92.2 µM), for the others: at the highest dose activity change, negative = less growth, most hits filed as inhibitors. actives 0.21% (n = 360,000). AID 651644; active = well fitted falling curve with a large enough effect; inconclusive = small, poorly fitted or top-dose-only effect; inactive = no such curve, though single readings can be large or run the other way; also: potency is read from the fitted curve at half-maximal effect; % is scaled to controls: 0 for no effect and ±100 for the full control effect; nearly all actives have a fitted effect of over 50% in size
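Fission yeast RE007 carrying one integrated HIV-1 vpr copy, seeded at OD 0.01 in PMG+AL medium with 23 nL pinned compound. Grown 24 h at 30 degrees; viability read by BacTiter-Glo luminescence after 5 min.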
Shiga inhibitor = inhibitors of Shiga toxin in Vero cells; Vero cells, Shiga toxin protein synthesis inhibition reporter; AID 2315; actives 9.2% (n = 290,000); inhibition, % at 38.7 µM; in the data active = inhibition mostly above about 28%, no sharp cut-off; inactive = mostly below about 43%; also: 0% is about no effect
TbPYK inhibitor = inhibitors of Trypanosoma brucei pyruvate kinase | actives 0.12% (n = 410,000) | Potency, µM (series often up to 76.8 µM), inactives show top-dose activity, negative = inhibition, usual class: inhibitors | TbPYK enzyme, Kinase-Glo Plus ATP luminescence, 45 min; also: potency is read from the fitted curve at half-maximal effect; % is scaled to controls: 0 for no effect and ±100 for the full control effect; nearly all actives have a fitted effect of over 50% in size
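Luminescent Kinase-Glo Plus end-point after 45 min room-temperature reaction of T. brucei pyruvate kinase started with 130 uM ADP (final). Buffer TEA 50 mM pH 7.2 with KCl, MgCl2, BSA, Tween-20; titration-based qHTS with fitted concentration-effect curves.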
The depositor's hits bear a star; ? = inconclusive; . = no result shown; [ ] = another dose, or the depositor's remark. Shown is part of a subset that was picked to be rich in hits. Unless noted, calls follow the shape of the dose curve; as a rule, active = well fitted curve in the direction sought with a large enough effect; inconclusive = small, poorly fitted or top-dose-only effect, or another doubt; inactive = no such curve, though single readings can be large; an effect the other way counts as inactive or inconclusive.

SMILES	LmPK inhibitor	CHX counter	Giardia FBPA inh	RE007 growth inh	Shiga inhibitor	TbPYK inhibitor
Cc1cc(C)cc(NC(=O)c2ccc3nc[nH]c3c2)c1	-6%	11	-2%	0%	64*	7%
COc1ccccc1CNC(=O)CSc1ncc2c(n1)-c1cc(Cl)ccc1N(Cc1ccccc1)S2(=O)=O	.	.	.	.	.	-1%
COc1ccccc1-c1noc(-c2cc(OC)c(OC)c(OC)c2)n1	-2%	-2	-6%	-17%	4	-17%
O=C(COC(=O)C(Cc1ccccc1)NC(=O)c1ccccc1)c1ccccc1 (stereo not drawn)	1%	24*	0%	4%	37*	3%
C/C(CC(=O)Nc1ccccn1)=N\NC(=O)c1ccc(C)cc1	6%	18*	-4%	-16%	57	-12%
O=C1C[C@@H](O)[C@@H](O)[C@@H]2[C@H]3C(=O)N(c4ccc(F)cc4F)C(=O)[C@@H]3CC[C@H]12	.	.	-1%[12.9 µM]	.	.	.
COc1ccc(-n2nc([N+](=O)[O-])c(=NCc3cccnc3)n2O)cc1	-7%	65*	-3%	-13%	26	-2%
C[C@H]1COC(=O)[C@H]2CCCN2C(=O)[C@@H](C)COC(=O)[C@H]2CCCN2C1=O	.	.	2%[12.9 µM]	.	.	.
Cc1ccsc1CN(C)C(=O)c1ccc(Oc2ccccc2)cc1	-5%	18*	-3%	3%	63*	3%
N/C(=N\OC(=O)CCC1CCCCC1)c1cccnc1	-5%	17*	10%	15%	35*	-1%
O=C(COc1ccc(Cl)cc1Cl)NCc1ccncc1	4%	5	4%	-23%	-1	5%
COc1cccc(C(=O)NC2=NCCS2)c1OC	-4%	31*	-1%	-10%	63*	-4%
Cc1ccc(NC(=O)CC(=O)c2ccccc2)cc1C	5%	34*	1%	-5%	101*	-2%
COc1ccc(NC(=O)C2CC(c3c(F)cccc3Cl)=NO2)cc1 (stereo not drawn)	5%	18*	-2%	-2%	.	6%
Cc1ccc(/C(N)=N/OC(=O)C23CC4CC(CC(C4)C2)C3)cc1	4%	23*	-6%	-19%	101*	3%
O=C(OCC(=O)c1c[nH]c2ccccc12)C1=COCCO1	1%	37*	0%	-24%	74*	-11%
CN(C)c1ccc(C2CC(c3cccc(NS(C)(=O)=O)c3)=NN2C(=O)c2ccccc2)cc1 (stereo not drawn)	5%	-1	-28%	-6%	18	-4%
COc1cc(OC)cc(C(=O)Nc2ccc3nc4n(c(=O)c3c2)CCCCC4)c1	0%	46*	1%	-14%	49*	-2%
COc1ccc(C=C2SC(=S)NC2=O)cc1	.	.	.	-2%	.	9%
Cc1cccc(-c2nc(CCNC(=O)Cc3ccccc3)cs2)c1	.	.	.	.	.	1%
CCC1=C(c2ccc(C)cc2)S(=O)(=O)N=C1N1CCC(C(=O)NCCc2cccc(OC)c2)CC1	.	.	.	.	.	2%
COC(=O)c1sccc1NC(=O)Nc1cc(OC)ccc1OC	4%	1	7%	19%	3	3%
COc1ccccc1CN1CC2(CCN(S(C)(=O)=O)CC2)C1	.	.	0%	.	.	-3%
Cc1ccc(C2CCN(C(=S)NC(C)(C)C)C2)cc1 (stereo not drawn)	1%	31*	4%	-23%	76*	-4%
C=CCN1CC(O)=C(c2nc3ccccc3[nH]2)C1=N	-4%	56*	-8%	-12%	128*	-3%
Cc1cc(C2=NNC(=NCCc3ccccc3)SC2)c(C)n1-c1c(C)n(C)n(-c2ccccc2)c1=O	4%	-4	-3%	13%	14	-7%
Cc1ccc(CCNC(=O)c2nnn(-c3cccc(C)c3)c2N)cc1	5%	5	-3%	-17%	40	2%
COC(=O)c1ccccc1NC(=O)C1COc2ccccc2O1 (stereo not drawn)	2%	55*	2%	?	122*	2%
CC(C)c1ccc(C(=O)NN2CCOCC2)cc1	-2%	-1	.	6%	-20	3%
Cc1cc(F)ccc1-c1cc(C(=O)Nc2ccc(F)cc2)[nH]n1	.	.	.	-13%	.	-4%

Screens as filed in PubChem.
